Assay results as given in PubChem BioAssay (NCATS).
Where “and” joins values, the source holds several entries; their conditions need not be identical. Equal values may be shown once. Inconclusive results are not listed. Calls of active or inactive are those of the source. Calls come from the whole dose curve; as a rule, active = well fitted inhibition curve with a large enough effect; inconclusive = small, poorly fitted or top-dose-only effect; inactive = flat fitted curve, though single readings scatter.

Test: Primary qHTS for inhibitors of nuclear receptor binding SET domain protein 2 (NSD2) in an isogenic RCH-ACV NSD2 p.E1099K mutant (9B) (AID 1645876); note: nearly all actives have a fitted effect of over 70% in size
Details: RCH-ACV (leukaemia line) NSD2 E1099K (9B) viability, CellTiter-Glo, 72 h; series mostly up to 44.9 µM; activity change, negative = viability loss: at the top concentration
% is set by controls: 0 for no effect and ±100 for the full control effect; potency is the fitted concentration of half-maximal effect.

| Structure (SMILES) | Potency | activity change, negative = viability loss |
| --- | --- | --- |
| CN(C)c1nc(NC2CCC(NCCc3ccc(Br)cc3OC(F)(F)F)CC2)nc2ccccc12 (configuration not stated) | 3.65 µM (active) |  |
| CCOC(=O)c1cc(C#N)c(N2CCC(C(=O)NS(=O)(=O)Cc3ccccc3)CC2)nc1C |  | -13% (inactive) |
| O=C(Nc1nc2ccccc2n1CCc1ccccc1)c1ccccc1 | 6.49 µM (active) |  |
| CCN(CC)CCN(Cc1ccc(-c2ccc(C(F)(F)F)cc2)cc1)C(=O)Cn1c(SCc2ccc(F)cc2)nc(=O)c2c1CCC2 | 2.9 µM (active) |  |
| COc1cc2c(cc1OC)-c1[nH]nc(Nc3cccc(F)c3)c1C2 | 0.0916 µM (active) |  |
| CC(C)[C@@](C)(O)[C@@H]1CN(c2nc(-c3[nH]nc4ncccc34)c(F)cc2Cl)CCN1 | 6.49 µM (active) |  |
| COc1ccc(Oc2cc(C)c(-c3csc(NC(=O)c4ccncc4)n3)c(C)c2)cc1 | 0.163 µM (active) |  |
| CC(Oc1ccc2[nH]nc(/C=C/c3cnn(CCO)c3)c2c1)c1c(Cl)cncc1Cl (configuration not stated) | 0.115 µM (active) |  |
| CNC(=O)c1ccccc1Nc1nc(Nc2ccc(N3CCNCC3)cc2)ncc1Cl | 0.103 µM (active) |  |
| COc1cc(NC(=O)Nc2cccc(CNC(=O)O[C@H]3CCOC3)c2)ccc1-c1cnco1 | 0.459 µM (active) |  |
| CNC(=O)c1ccccc1Nc1nc(Nc2ccc3c(c2OC)CCCC(N2CCN(CCO)CC2)C3)ncc1Cl (configuration not stated) | 6.49 µM (active) |  |
| COc1ccc(C2(O)CCC(N3CC[C@@H](NC(=O)CNC(=O)c4cccc(C(F)(F)F)c4)C3)CC2)cn1 (some centres not stated) |  | -37.7% (inactive) |
| CC(=O)N1CCN(C(=O)Cc2ccc(Nc3ncc(F)c(Nc4ccc(C(=O)Nc5ccccc5Cl)cc4)n3)cc2)CC1 | 1.63 µM (active) |  |
| COc1cc2nc(N3CCCC3)nc(NCCCCCN3CCCC3)c2cc1OC | 4.59 µM (active) |  |
| CCN1CCN(Cc2ccc(NC(=O)Nc3ccc(Oc4cc(NC)ncn4)cc3)cc2C(F)(F)F)CC1 | 3.65 µM (active) and 2.35 µM (active) |  |
| CC(C)c1nc(-c2ccc(NC(=O)Nc3cccc(C(F)(F)F)c3)c3ccccc23)c2c(N)nccn12 | 0.578 µM (active) |  |
| CC(C)[C@@H](CS(=O)(=O)C(C)C)N1C(=O)[C@@](C)(CC(=O)O)C[C@H](c2cccc(Cl)c2)[C@H]1c1ccc(Cl)cc1 | 1.15 µM (active) and 833 nM (active) |  |
